This note sets out measurements from PubChem BioAssay (NCI).

Structures are written as SMILES. The panel holds about 83,000 compounds, 20% with a hit somewhere; the sample as a whole holds those more often.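 The test compound was applied at a single concentration to cells in 96-well plates for 48 hours, and percent growth was recorded.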 A number with no mark means an inactive call. Active and inactive are the calls of the source. The calls were made as follows: active = growth percent below 10; inactive = the rest.

This test deals with CAKI-1 renal. In words: NCI-60 one-dose screen, 48 h (100 = growth as untreated, 0 = no growth, -100 = all killed). The conditions noted are these: 10 µM unless noted.
With `COc1ccc(-c2csc(NC(=O)CN3CCN(c4cc5c(cc4F)c(=O)c(C(=O)O)cn5C4CC4)CC3)n2)cc1`, the growth is 21.3%.
For `O=C(O)c1ccc(=O)[nH]n1`, the growth is 109%.
Next, `COc1ccc(-c2cc(NC(=O)Nc3ccc(O)cc3)no2)cc1`: 31.2%.
Next, `CCN(CC)CCCNc1cc(OC)cc2nc3cc(Cl)ccc3nc12`: -78.7% (active); `Clc1nc(Cl)c2c3c(sc2n1)CCCC3`: 64.2%.
For the molecule `CNCCCn1c2c(c3ccc([N+](=O)[O-])cc3c1=O)C(=O)c1cc(OC)cnc1-2`, the growth was -83.4% (active).
Next, `C=C1CC2(OC1=O)C(=O)Nc1ccccc12` (centres undefined): 31.5%; `CN1CCN(Cc2ccc(NC(=O)c3cncc(C#Cc4c(N)ncc5ccc(C#N)cc45)c3)cc2C(F)(F)F)CC1`: 58.3%; `O=C1O[C@H]([C@H](O)CO)C(O)=C1O`: 87.1%.
The result for `COC(=S)SCN(CSC(=S)OC)c1ccc(Cl)cc1` reads 62.8%; that for `Cc1ccc(/C=C2\Oc3cc(OCC(=O)c4ccc(Cl)cc4)ccc3C2=O)cc1`, 101%.
The result for `CCN(C(=O)CN1CCN(c2cc3c(cc2F)c(=O)c(C(=O)O)cn3C2CC2)CC1)c1nc(-c2ccc(OC)cc2)cs1` reads 75.7%.
On to `OC(c1cc(-c2ccccc2)nc2ccc(Cl)cc12)C1CCCCN1` (centres undefined), for which the growth is 34.3%.
With `CC#CC#Cc1cccc(=O)o1`, the growth was 4.28% (active).
Next, `CNCc1cccc2c1OCCOCCOCCN(C)S(=O)(=O)c1ccc(cc1)-c1cnc(N)c(n1)C(=O)N2`: 44.6%; `CCCCCCCCCCCCCCCCCCSC1=CC(=O)C(OC)=C(OC)C1=O`: 96.3%.
The result for `CC1=C(C)C(=O)OC([C@](C)(O)[C@]2(O)CC[C@@]3(O)[C@@H]4C[C@H]5O[C@]56CC=CC(=O)[C@]6(C)[C@H]4CC[C@]23COC(=O)c2ccc(C)o2)C1` (some centres undefined) reads -87.2% (active); that for `O=C1C[C@H](Sc2nc(-c3ccc(F)cc3)cc(C(F)(F)F)n2)[C@H]2CO[C@@H]1O2`, 81.5%; that for `C=C1CC[C@@H]2[C@](C)(COC(C)=O)[C@H](OC(C)=O)CC[C@@]2(C)[C@@H]1CC(Nc1ccc(S(=O)(=O)Nc2nc(C)cc(C)n2)cc1)C1=CCOC1=O` (some centres undefined), 74%.
The result for `COc1ccc(S(=O)(=O)NCCNc2nccc(-c3c(-c4cccc([N+](=O)[O-])c4)nc4sccn34)n2)cc1` reads 68.1%; that for `O=C(Nc1ccc(Nc2cc(Nc3ccccc3)ncn2)cc1)Nc1cc(C(F)(F)F)ccc1F`, 74.4%.
`COc1ccc(/C=C/C(=O)c2c(O)c(C)c(O)c3c2OC2=CC(O)=C(C(C)=O)C(=O)[C@]23C)cc1`: the growth is 6.28% (active).
The result for `C=C(C[n+]1ccccc1)[C@@H]1CC[C@]2(C(=O)OC)CC[C@]3(C)[C@H](CC[C@@H]4[C@@]5(C)CC[C@H](O)C(C)(C)[C@@H]5CC[C@]43C)[C@@H]12` reads 90.6%.
Next, `CCCCCCCCCCCCNC(=O)[C@H]1CSC(c2ccc(OC)c(F)c2)N1` (some centres undefined): -97.8% (active); `COc1ccccc1N1CCN(CCn2c(=O)c3c(c4ccccc4n3C)n(C)c2=O)CC1`: 101%; `CC(C)[C@H]1COC(=O)N1[C@@H]1C(=O)N([C@@H](CCC(=O)N2CCN(C3CCCC3)CC2)C(=O)N[C@@H]2CCCc3ccccc32)[C@@H]1/C=C/c1cccc(Br)c1`: 62.5%.
Next, `Cc1nc2nc(N)nc(N)c2nc1C`: 92.3%.
For `COc1cnc2c(c1)C(=O)c1c-2n(CCCBr)c(=O)c2cc([N+](=O)[O-])ccc12`, the growth is 2.8% (active).
Next, `COc1ccc(-n2cc(-c3ccccc3)c3c(SCC(=O)N/N=C/c4ccc([N+](=O)[O-])cc4)ncnc32)cc1`: 89.7%; `O=C(O)c1cn(C2CC2)c2cc(N3CCN(Cc4nc5c(cnn5-c5ccc([N+](=O)[O-])cc5)c(=O)[nH]4)CC3)c(F)cc2c1=O`: 94.8%; `CCOC(=O)c1cnc2ccc(OC)cc2c1Nc1cccc(S(=O)(=O)NC)c1`: 89.4%.
In the case of `CCN(CC)CCCC(C)NCCCNc1cccc2cccnc12` (centres undefined), the growth was 98.4%.
Next, `COc1ccc(C/C(C)=C(\c2ccc(Cl)cc2)c2ccc(OCCN3CCCCCC3)cc2)cc1`: 84.1%; `C=C1C(=O)O[C@H]2[C@H]1CC/C(Cn1cc(Cn3ccc4cc(Cl)ccc43)nn1)=C\CC[C@@]1(C)O[C@@H]21`: 3.92% (active).
With `COc1cc(/C=N/N(C)C)ccc1O`, the growth was 102%.
The result for `CC(=O)Nc1ccc2c(c1)c(NC(C)=O)nn2C(=O)Nc1ccc(Cc2ccccc2)cc1` reads 49.2%.
Take `CC(C)(C)n1cc(-c2ccnc(NCCNS(=O)(=O)c3ccccc3)c2)c(-c2cccc(O)c2)n1`: the growth is 63.8%.
Next, `CN1C2CCC1/C(=C\c1ccc(Cl)cc1)C1=C2[C@@H](c2ccc(Cl)cc2)C(C#N)=C(N)O1` (some centres undefined): 76%; `O=[N+]([O-])c1cccc(-c2nc3sccn3c2-c2ccnc(NCCCNS(=O)(=O)c3cccc(F)c3)n2)c1`: 10%.
